Screening data: PubChem, National Center for Advancing Translational Sciences (NCATS)
Shiga toxin inh = inhibitors of Shiga toxin in Vero cells. inhibition, % at 38.7 µM. Vero cells, Shiga toxin protein synthesis inhibition reporter. 9.2% of 290,000 active. AID 2315; in the data active means inhibition mostly above about 28%, no sharp cut-off; inactive means mostly below about 43%; further: 0% is about no effect
NS1 inh = inhibitors of influenza NS1 protein function; 0.4% of 270,000 active; AID 2326; Potency, µM (doses to about 46.1 µM), for inactives: top-dose activity, positive = more growth; calls by dose curve; further: potency means the concentration at half of the fitted maximal effect; actives are rising curves; nearly all actives have a fitted effect of over 50% in size
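Compounds were scored for reversing the slow growth caused by influenza A NS1 in S. cerevisiae, measured by optical density at 600 nm. Assay medium contained 2% galactose at pH 6.0; NS1-free yeast of the same strain were the positive control.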
Cycloheximide cs = counter-screen for Shiga toxin inhibitors: cycloheximide protein synthesis inhibition; 12% of 300,000 active; cell reporter, cycloheximide protein synthesis inhibition counterscreen; max response, %; AID 2314; in the data active means max response mostly above about 13%, no sharp cut-off; inactive means mostly below about 14%; further: read at 38.3 µM for the half of the compounds with a filed dose; 0% is about no effect
SARS PLpro yeast = blocks SARS-CoV papain-like protease in a yeast assay; Potency, µM (titrated, usually from 32.9 µM), inactives show at the highest dose activity, positive = growth rescue, actives largely listed as activators; 0.19% of 330,000 active; S. cerevisiae expressing SARS-CoV PLpro, growth rescue; calls by dose curve; further: potency means the concentration at half of the fitted maximal effect; 0% is about no effect; nearly all actives have a fitted effect of over 55% in size
Pf growth 96h = inhibits malaria parasite growth, 96 h | Potency, µM (titrated, usually from 28.7 µM), without a hit: at the highest dose activity change, negative = inhibition, hits mostly inhibitors | P. falciparum luciferase reporter growth, 96 h | 6.9% of 320,000 active | AID 504834; further: potency means the concentration at half of the fitted maximal effect; on the % scale 0 is the no-effect control and ±100 the full control effect
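Luminescence readout: decreased luciferase signal marks inhibited growth of reporter-expressing P. falciparum in infected red cells (2% hematocrit, 0.05% parasitemia final), exposed to compound two generations (96 h, 37 C, 5% CO2).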
Pf growth 48h = P. falciparum growth inhibition at 48 hours (one generation); AID 504832; 5.9% of 310,000 active; P. falciparum luciferase growth in erythrocytes, 48 h; Potency, µM (highest dose often 28.7 µM), for the others: at the highest dose activity change, negative = inhibition, hits mostly inhibitors; further: potency means the concentration at half of the fitted maximal effect; on the % scale 0 is the no-effect control and ±100 the full control effect
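Luciferase-expressing parasites in RBCs, 2% Hct / 0.1% parasitemia final; RPMI 1640 + 0.5% Albumax; 37 C, 5% CO2, one generation; luminescence read-out, lower signal = inhibition.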
Starred values were filed as active, the others as inactive; ? = inconclusive; . = not tested or not shown; [ ] = another dose, or the depositor's remark. Shown are actives, neighbours in structure and some others; about 21% of the full set was active somewhere. Unless noted, the call rests on the fitted dose curve; in most records, active means well fitted inhibition curve with a large enough effect; inconclusive means small, poorly fitted or top-dose-only effect, or another doubt; inactive means no such curve, though single readings can be large or run the other way.

SMILES | Shiga toxin inh | NS1 inh | Cycloheximide cs | SARS PLpro yeast | Pf growth 96h | Pf growth 48h
O=C(NNc1cccc(Cl)n1)C(F)(F)F | 15 | . | 8 | 1% | 2.3µM* | 12µM*
COc1ccc(N2CCN(C(=O)c3ccc4c(=O)n(Cc5ccc6c(c5)OCO6)c(=O)[nH]c4c3)CC2)cc1 | 2 | 8% | -3 | -1% | 13% | 0%
O=c1oc2cc(O)ccc2c2ccccc12 | -16 | -82% | -2 | -17% | 3% | .
CCOC(=O)C1CCN(Cc2ccc(O)c3ncccc23)CC1 | 110* | -6% | 22* | ? | 41% | 10µM*
CCOC(=O)C1CCN(C(=O)COc2ccc3c(C)cc(=O)oc3c2)CC1 | . | . | . | 2% | -27% | ?
O=C(O)c1ccc2c(c1)C(=O)N([C@H](Cc1ccc(C(F)(F)F)cc1)C(=O)O)C2=O | -6 | . | -2 | -7% | 13% | ?
COC(=O)[C@H](Cc1ccccc1)NC(=O)c1ccc2ccccc2n1 | 41* | -26% | 18 | -6% | 215% | 207%
c1ccc(CSc2nnc(-c3ccncc3)o2)cc1 | 85* | -5%[9.22 µM] | 35* | -12% | 0% | 95%
COc1ccc(NC(=S)NCc2ccc3c(c2)OCO3)cc1 | 25 | . | 15 | 16% | 1.7µM* | 2%
COC(=O)c1ccc(NC(=O)c2ccc(CN3CCOCC3)cc2)cc1 | -3 | -24% | 1 | 6% | . | ?
COc1ccc(NC(=O)C2(S(=O)(=O)c3ccc(C)cc3)CC2)cc1OC | 30 | 3% | -2 | 1% | 60% | 20%
COc1ccc(-c2nc(-c3ccccc3)nc(N3CCN(C)CC3)c2C#N)cc1 | -9 | 1% | -1 | 8% | 13µM* | ?
Cc1cc(N2CCC(C)CC2)nc(-c2ccccc2O)n1 | -9 | 1% | 8 | -3% | 2% | 50%
O=C(CSc1ccccc1F)NC(=O)NCc1ccco1 | -3 | 2% | 4 | 0% | 33% | -11%
Cn1ccnc1C(=O)c1ccc(S(=O)(=O)N2CCCC2)cc1 | 28 | 9% | 14* | -2% | -1% | 33%
Cc1ccc(C(=O)NCc2ccc3c(c2)OCO3)cc1S(=O)(=O)N1CCCCC1 | 0 | -63% | -1 | 0% | 0% | ?
O=C(CN1CCN(C(C(=O)Nc2ccc(F)cc2)c2ccccc2)CC1)NC1CC1 (stereo not given) | . | . | . | -1% | 15µM* | ?
CS(=O)(=O)N(Cc1ccco1)CC(O)Cn1c2ccccc2c2ccccc21 (stereo not given) | -3 | -44% | 1 | -3% | . | 9.3µM*
CC(Sc1cccc(C(F)(F)F)c1)C(=O)NC(N)=O (stereo not given) | -15 | 1% | -4 | 4% | -2% | 15%
Clc1ccc(-c2noc(CN3CCCC3)n2)cc1 | 65* | 3% | 37* | 1% | ? | 152%
O=C(Nc1ccc(S(=O)(=O)Nc2nccs2)cc1)c1ccccc1OC(F)F | . | . | . | 0% | 23% | -12%
O=C(N/N=C/c1cc(Cl)cc(Cl)c1O)c1ccncc1 | -5 | -72% | 1 | -7% | 2.3µM* | 13µM*
COc1ccc(S(=O)(=O)N2CCc3ccccc32)cc1C(=O)NCC(c1ccco1)N1CCCC1 (stereo not given) | . | . | . | 0% | . | .
O=C(CO/N=C/c1ccccc1O)N1CCc2ccccc21 | 20 | 16% | -1 | 9% | -7% | -2%
O=C(NCCCN1CCOCC1)C(=O)NCc1ccco1 | -3 | 5% | -3 | 0% | 51% | 22%
SMILES | Shiga toxin inh | NS1 inh | Cycloheximide cs | SARS PLpro yeast | Pf growth 96h | Pf growth 48h
C=CCNC(=S)Nc1sc2c(c1C#N)CCCC2 | 68 | 8% | 23* | 0% | ? | 5%
Oc1ccc(F)cc1-c1cc(-c2ccc3c(c2)OCCO3)n[nH]1 | 90* | 11% | 42* | -2% | . | 16%
O=C(N=C1SCC(=O)N1c1ccccc1Cl)c1ccccc1 | 73* | . | 35* | 0% | ? | 150%
COc1ccc(CNC(=S)Nc2cccc(C)c2)cc1 | -12 | 2% | 4 | 29% | -24% | .
COC(=O)/C(=C\c1ccc([N+](=O)[O-])o1)NC(=O)c1ccccc1 | -13 | -10% | -4 | -6% | 13µM* | .
Cc1ccc(C2(C)NC(=O)N(CC(=O)NNC(=O)c3ccccc3F)C2=O)cc1 (stereo not given) | . | . | . | 0% | 9% | 29%
CC(=O)n1nc(-c2ccco2)nc1N | -16 | 15% | -1 | 1% | ? | 15%
Cc1ccc(OCCNC(=O)c2ccco2)cc1C | 74* | -71% | 17* | -6% | ? | -7%
c1ccc(OCCSc2nc3ccccc3o2)cc1 | 99* | -20% | 22* | -1% | ? | 60%
C/C(=N\Nc1ccc2nncn2n1)c1ccc(Cl)s1 | -5 | -3% | -1 | -1% | 0% | -1%
COc1ccc(OC)c(S(=O)(=O)N2Cc3ccccc3CC2C(=O)Nc2nccs2)c1 (stereo not given) | 107* | -27% | 64* | 4% | 18% | 103%
Cc1ccccc1C(=O)O/N=C(\N)Cc1cccs1 | 95* | -123% | 88* | -15% | ? | ?
O=C(O)CSCC(=O)N1CCc2c([nH]c3ccccc23)C1C(F)(F)F (stereo not given) | -8 | -3% | -5 | 1% | 6% | 16%[0.00184 µM]
Cc1cc(-c2n[nH]c(=S)n2/N=C/c2ccc(Br)s2)n[nH]1 | -5 | 27% | 1 | 9% | 15% | 10%
C[N+]1(C)CCN(c2ccccc2)CC1 | -7 | 11% | -3 | -4% | ? | -34%
CCC(CC)COC(=O)C1=C(C)NC(=O)NC1c1ccc2c(c1)OCO2 (stereo not given) | -17 | 30% | -3 | 13% | 0.93µM* | 29%
CCOC(=O)c1ccc(Oc2ccc(C(F)(F)F)cn2)cc1 | 61 | . | 29* | 2% | 63% | 3%
CCOc1ccccc1-c1nnc(SCC(=O)NC2(C#N)CCCC2)o1 | . | . | . | 2% | 9.3µM* | ?
O=C(NC1CCCC1)C(c1ccccn1)N(C(=O)c1csnn1)c1ccccc1Br (stereo not given) | . | . | . | 1% | 2.1µM* | 6%
COc1ccccc1Nc1nc(N)nc(CN2CCN(Cc3ccccc3)CC2)n1 | -11 | 5% | 0 | -2% | ? | ?
CC(Oc1ccc(Cl)cc1Cl)c1nc(-c2ccc(NC(=O)c3ccco3)cc2)no1 (stereo not given) | 113* | -3% | 71* | -35% | 0.93µM* | .
O=c1[nH]c(SCCOc2cccc3ccccc23)nc2ccccc12 | 25 | . | 13 | 2% | 2.1µM* | -10%
Cc1ccc(-n2c(-c3ccncc3)n[nH]c2=S)cc1 | 168* | . | 31* | 0% | 21% | -3%
Cc1[nH]c2ccccc2c1N=Nc1c(C)n(C)n(-c2ccccc2)c1=O | 2 | . | 10 | 1% | ? | 118%
